Source: PubChem
miR-122 sensor = miR-122 Renilla sensor signal increase in Huh7, primary screen, miR-122 inhibitor project, cell-based, single point, plate reader; activation (reporter increase), % at 12.5 µM; Huh7 miR-122 Renilla luciferase sensor, 48 h; neutral wells = 0, positive control = 100; actives 0.3% (n = 340,000);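 active = mean replicate activation score at least 90 and every replicate individually at or above 90; inconclusive = only one of the two criteria met; inactive = neither criterion met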;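 also: higher luciferase means less miR-122 activity so hits act as miR-122 inhibitors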
EWS-Fli block = EWS/Fli-driven NR0B1 reporter inhibitors, primary screen, A673 cells, NR0B1 luciferase, luminescence, MLPCN library. viability-normalised. inhibition, % at 12.6 µM. actives 0.67% (n = 350,000). AID 651661, 2012;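 active = mean inhibition of at least 50% after viability correction, with every replicate also passing that limit; inconclusive = mean reaches 50% but only one of two replicates passes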;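 also: firefly luciferase signal divided by Alamar Blue viability fluorescence both relative to DMSO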
PAX8 reporter = inhibitors of PAX8-driven TPO luciferase reporter, primary screen, RMG-I cells, single concentration | actives 1.2% (n = 360,000) | SteadyGlo, 24 h | inhibition, % at 12.6 µM;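 active = mean replicate inhibition at least 60% with every replicate also reaching 60%; inconclusive = only one of the two criteria is met; inactive = mean below 60% and not all replicates reaching 60%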;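 also: luciferase light reporting Pax8 driven TPO promoter activity; plate controls were median of neutral control wells for no effect and mitoxantrone controls for full effect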
Env fusion inh = inhibitors of HIV-1 Env-driven cell-cell fusion, primary screen, HeLa-JRFL effector, CEM21 target cells, luciferase. AID 651610, 2012. inhibition, % at 12.3 µM. actives 1.1% (n = 360,000);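 active = mean replicate inhibition score of at least 50 and every replicate individually at or above 50; inconclusive = only one of the two criteria met; inactive = mean below 50 and not all replicates reaching 50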;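 also: 0% = plate neutral controls and 100% = maraviroc near 300 nM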
C2C12 statin = suppressors of statin myotoxicity in C2C12 myotubes, primary screen, cell-based, single point, plate reader. C2C12 myotubes + simvastatin, ATP luminescence, 48 h; scaled: DMSO 0, geranylgeraniol control 100. rescue of ATP level, % at 7.49 µM. actives 0.78% (n = 330,000). AID 602340, 2012;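 active = mean ATP rescue above about 67%, or every replicate alone reaching that limit, limit read from the data, passing the limit was not always enough; inconclusive = no clear call, values can overlap the other calls; inactive = mean under the limit and some replicate under it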;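 also: myotubes were challenged with 10 µM simvastatin during compound exposure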
INS-1E GSIS act = GLuc luminescence reporter in INS-1E cells, primary screen for activators of glucose-dependent secretion of insulin | AID 743287, 2014 | actives 0.61% (n = 370,000) | INS-1E GLuc reporter insulin secretion, 2-3 h | activation, % at 16.6 µM;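 active = lowest replicate activation of at least 40%, so every replicate reaches that level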;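 also: 0% = median of neutral control wells and 100% = median of IBMX positive control wells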
* marks the source's active call; other numbers are inactive results; ? = inconclusive; . = no result given; [ ] = remark or other dose. Most compounds without a hit are left out; they make up all but 3.1% or so of the library.

SMILES	miR-122 sensor	EWS-Fli block	PAX8 reporter	Env fusion inh	C2C12 statin	INS-1E GSIS act
CO[C@@H]1CN(C)C(=O)c2ccc(NC(=O)Nc3cccc(F)c3)cc2OC[C@@H](C)N(C(C)=O)C[C@@H]1C	.	-8.0	.	-0.7[16.7 µM]	0.5	-9.0
Cc1cccc(NC(=O)c2ccccc2C(=O)O)c1	-17.7	.	0.5	-39.2	137.1*	.
C[C@H](CO)N1C[C@H](C)[C@H](CN(C)C(=O)c2ccccc2)Oc2cc(/C=C/c3ccccc3)ccc2S1(=O)=O	1.7[16.7 µM]	8.4	40.3	46.5[16.7 µM]	-17.5	-25.0
CNC[C@@H]1Oc2ncc(-c3cccc(C(=O)N(C)C)c3)cc2C(=O)N([C@@H](C)CO)C[C@@H]1C	-2.3[16.7 µM]	-2.5	-0.7	.	-1.6	17.0
CCOC(=O)c1sc2nc(C3CC3)cc(-c3ccc(F)cc3)c2c1N	-6.0	.	.	20.4	12.8	.
O=C(NCc1nnc(SCC(=O)N2CCN(c3ccccc3)CC2)o1)c1ccco1	2.2	.	.	.	93.4*	.
COC(=O)c1cc(C#N)c(Oc2ccc(OC)cc2)nc1C	-2.4	.	.	.	-4.8	.
COc1ccc(C#Cc2ccc3c(c2)[C@]2(C(=O)N3)[C@H](C(=O)Nc3nc4ccccc4s3)[C@H]3C(=O)O[C@H](c4ccccc4)[C@H](c4ccccc4)N3[C@@H]2c2ccccc2OCCO)cc1	.	11.5	.	-1.0[16.7 µM]	.	.
Cc1ccc(-c2nc(CSCC(=O)NCCN3CCN(Cc4ccccc4)CC3)c(C)o2)cc1	169.8*	.	.	-12.5	-7.3	.
CCOC(=O)C1CCN(C(=O)c2c(-c3c(Cl)cccc3Cl)noc2C)CC1	-1.0	.	.	.	93.3*	.
C[C@@H]1CCCCO[C@@H](CN(C)S(=O)(=O)c2cccs2)[C@@H](C)CN([C@H](C)CO)C(=O)c2cc(NC(=O)Nc3ccc(C(F)(F)F)cc3)ccc2O1	0.6[16.7 µM]	-2.9	14.3	10.5[16.7 µM]	-46.4	-9.6
COc1ccc(C(CNC(=O)c2ccc(N3CCCC3=O)cc2)N(C)C)cc1 (configuration not stated)	-12.4	.	.	.	84.0*	-2.3
Cc1ccc(S(=O)(=O)Nc2ccc3c(c2)C(=O)N([C@H](C)CO)C[C@@H](C)[C@H](CN(C)Cc2ccncc2)OCCCC[C@@H](C)O3)cc1	-8.9[16.7 µM]	3.3	1.1	-18.9[16.7 µM]	.	-12.3
CCCNC(=O)N1C[C@@H](C)[C@H](OC)CN(C)C(=O)c2ccc(NC(=O)CC)cc2OC[C@H]1C	.	-3.8	-16.7	.	.	9.8
COc1ccc(C2C(O)C(c3c[nH]c4ccccc34)=NN2C(=O)CCl)cc1 (configuration not stated)	-27.1	62.2*	117.4*	-72.1	-776.3	-5.5
C[C@@H]1CN([C@@H](C)CO)C(=O)c2cc(NC(=O)Nc3ccc(C(F)(F)F)cc3)ccc2O[C@@H](C)CCCCO[C@H]1CN(C)Cc1ccc(C(=O)O)cc1	0.0[16.7 µM]	-8.6	-0.8	-7.4[16.7 µM]	.	1.4
Cc1ccc2nc3n(c(=O)c2c1)-c1cc2ccccc2cc1C(=O)NC3Cc1ccccc1 (configuration not stated)	11.7	49.5	55.5	-84.0	-39.1	.
NC(Cc1ccccc1)c1csc(NC(=O)Nc2ccccc2Oc2ccccc2)n1 (configuration not stated)	-18.4	13.6	-9.1	60.2*	-21.2	8.4
Cc1cccc(OCC(=O)Nc2cc(C)on2)c1	2.1	.	.	.	122.0*	.
Cc1ccc(S(=O)(=O)Nc2cccc(-c3cn4ccsc4n3)c2)cc1	142.3*	.	.	.	7.6	.
C/C(=N\NC(=O)c1ccccc1O)C1C(=O)c2ccccc2C1=O	119.1*	.	.	-96.0	-16.9	.
C=CC(=O)Nc1cccc(Oc2ccnc(Nc3ccc(N4CCN(C)CC4)cc3)n2)c1	1.7	5.2	74.5*	?	-26.1	-14.4
C[C@@H]1CN([C@@H](C)CO)C(=O)c2cc(NC(=O)Cc3ccccc3)ccc2O[C@H]1CN(C)S(=O)(=O)c1cn(C)cn1	-3.4[16.7 µM]	-2.9	.	.	-1.4	20.0
CN1CCSc2ccc(C(=O)Nc3cccc(F)c3)cc21	0.6	-114.1	-150.6	-361.0	-9.8	66.8*
O=C1CCCC/C1=C/Nc1cccc(C(F)(F)F)c1	.	-22.3	11.7	-5.4	.	18.1
Cc1ccc(OCC(=O)c2cc(C)n(-c3ccccc3)c2C)c([N+](=O)[O-])n1	.	.	4.1	66.7*	.	-4.5
COc1cc2c(cc1[N+](=O)[O-])n(C(C)C)c(=O)n2C(C)C	.	2.5	-9.9	4.5	.	58.3*
